Consider 40 compounds from PubChem BioAssay (NCI).

Compounds without any hit were thinned out: in the full panel of roughly 83,000, 20% have a hit.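 Negative percent growth values reflect cell death: -40 means 40% of the cells present at the start died, and -100 means all died.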 Values without a mark were called inactive. Activity calls are given as the source filed them.

The subject of the assay is OVCAR-5 ovarian. The experiment in a line: NCI-60 one-dose screen, 48 h (100 = growth as untreated, 0 = no growth, -100 = all killed). The settings on record: 10 µM unless noted. As to the method: Growth inhibition of the OVCAR-5 human tumor cell line is measured as a screen for anti-cancer activity. Cells are grown in 96 well plates and exposed to the test compound for 48 hours. Compounds are tested at a single concentration, which is 10^-5 M for most compounds. The reported endpoint is percent growth (GI% or GIPRCNT), where numbers from 0 - 100% represent growth inhibition, and numbers from -100% - 0 represent cell death. For example, a value of 40 represents 60% growth inhibition. A value of 0 means no net growth occurred over the course of the experiment. A value of -40 indicates 40% of cells at the beginning of the experiment died by the end of the experiment. A value of -100 means all cells are dead at the end of the experiment.
NCI-60 Human Tumor Cell Lines Screen was performed using the standard one-dose NCI protocol, which is described in more detail at https://dtp.cancer.gov/discovery_development/nci-60/default.htm.
Compounds with GIPRCNT values below 10 were considered active. Activity score was based on GIPRCNT using the following formula: […]
Score is 0 for GIPRCNT values of 100 or above, 50 for GIPRCNT values of 0, and 100 for GIPRCNT values of -100.
On to `CCSCC1CC(O)(c2ccccc2)C(c2ccccc2)C(c2ccc(F)cc2)O1` (stereo not given), for which the growth was -2.48% (active).
As to `CCOC(=O)Nc1ccc2nc(Sc3ccc(Cl)cc3)sc2c1`, the growth was 85.9%.
In the case of `CCN1C(=O)C(C)C=C(C)C=C1C` (stereo not given) it was 106%; in that of `CN1C(=O)C(C2=NNC(c3ccccc3C(=O)O)C2)C(=O)N(C)C1=O` (stereo not given), 94.6%; in that of `Fc1ccc(-c2nc(-c3ccc(-c4nc5ccc(F)cc5[nH]4)cc3)no2)cc1`, 94.7%.
`CC(C)[C@@H]1C=C2CC[C@H]3[C@](C)(CN)CCC[C@]3(C)[C@H]2CC1`: the growth was 111%.
Under `CC(C)[C@@]12C[C@@H](OC(=O)[C@H]3CO3)[C@@](C)(O1)[C@@H]1CC[C@@H](C)[C@H]1[C@@H]2OC(=O)/C=C/c1ccccc1` stands 100%.
Under `O=C(Cc1ccc([N+](=O)[O-])cc1)Oc1ccccc1` stands 115%; under `COc1ccc(C(=O)C(CN(C)C)c2ccc(OC)cc2)cc1` (stereo not given), 94.8%; under `Nc1c(C(=O)Nc2ccccc2)sc2nc3c(cc12)C(=O)CCC3`, 59.9%.
In the case of `O=C(NCCN1CCCCC1)n1cc(-c2ccncc2)c(-c2ccc(Cl)c(O)c2)n1` it was 96.5%; in that of `C=C1C(=O)O[C@H]2[C@H]1CC/C(COC(=O)NCc1[nH]nc3ccccc13)=C\CC[C@@]1(C)O[C@@H]21`, 58.5%.
Take `COc1cccc(/C(C)=N/NC(=O)CSc2nc3ccccc3c(=O)n2CCc2ccc(S(N)(=O)=O)cc2)c1`: the growth is 73.2%.
In the case of `c1ccc2oc(-c3cnc4nonc4n3)cc2c1` it was 104%; in that of `Cc1ccc(NC(=O)c2cc(NCc3cc(O)ccc3O)ccc2O)cc1`, 125%.
With `O=S(=O)(Cc1ccc(Cl)cc1Cl)c1ccc(Cl)cc1`, the growth was 53.9%.
Under `Cc1cc(C#Cc2ccc(C(C)(C)C)cc2)ccc1-n1c(/C=C/c2c(Cl)cccc2Cl)nc2ccccc2c1=O` stands 106%.
Under `COc1cc(C2CC(c3ccc(Cl)cc3)=NN2C(C)=O)ccc1Oc1nc2c(c(=O)n(C)c(=O)n2C)n1C` (stereo not given) stands 108%; under `COc1ccc(/C=C(\C#N)c2cc(OC)c(OC)c(OC)c2)cc1`, 38.6%; under `CCN(CC)c1cc(C)c(Cc2c(OC)ccc3ccccc23)cc1C`, 102%.
As for `C=C(c1ccc(C(=O)NCCCn2ccnc2)cc1)c1cc2c(cc1C)C(C)(C)CCC2(C)C`, the growth was 33.3%.
With `CCn1c(Cc2ccccc2Nc2c(Cl)cccc2Cl)nnc1SCC(=O)Nc1cccc(OC)c1`, the growth was 82.9%.
Under `c1coc(CNc2c3ccccc3nc3ccccc23)c1` stands 76.4%; under `C[C@H](NC(=O)c1snnc1C1CC1)c1c(F)cccc1Cl`, 115%.
As for `Cc1ccc(NC(=O)c2sc3nc4c(cc3c2N)C(=O)CCC4)cc1Cl`, the growth is 101%.
As to `O=C(CC(=O)C(F)(F)C(F)(F)C(F)(F)F)c1cc2ccccc2o1`, the growth was 103%.
In the case of `Cc1c(C(=O)Nc2ccccc2F)sc2c(=O)[nH]cnc12` it was 123%.
Under `CC(C)CC(=O)C(CCc1ccccn1)C(C)C` (stereo not given) stands 105%; under `CCOC(=O)C1OC2(CCCC2)OC1C(=O)OCC` (stereo not given), 110%.
For `COC(=O)C(Br)(C(=O)OC)C(Br)C(Br)C(Br)c1ccccc1` (stereo not given), the growth is 126%.
With `CC1=CCC2C1CC=C(C)C(CC[C@H]1[C@@](C)(O)CCC3OC(C)(C)[C@H](OC(=O)c4ccccc4)CC[C@@]31C)C2(C)C` (stereo not given in full), the growth was 100%.
For the compound `CC(C)(C)[Si](C)(C)OC1[C@@H](CNC(N)=O)O[C@@H](n2cnc3c(NC(=O)Nc4ccccc4)ncnc32)[C@H]1O[Si](C)(C)C(C)(C)C` (stereo not given in full), the growth is 82.5%.
For `COc1ccccc1-[n+]1cc(-c2ccc(-c3ccccc3)cc2)n2c1CCCCC2`, the growth was 18.4%.
In the case of `CC(SC(C)C(=O)N/N=C/c1cccc(Cl)c1)C(=O)N/N=C\c1cccc(Cl)c1` (stereo not given) it was 115%; in that of `CCCCCCCCCCCC1=NC(C)(C)CN1CC(C)O` (stereo not given), 92.5%.
As for `C=C1C(=O)O[C@H]2[C@H]1CC/C(COC(=O)NCc1cn(C)c3ccccc13)=C\CC[C@@]1(C)O[C@@H]21`, the growth is 23%.
On to `CCN(CC)c1ccc(/C=N/NC(=O)c2ccc(S(C)(=O)=O)cc2)c(O)c1`, for which the growth is 32.5%.
Under `O=c1nc(-c2ccccc2)c2cc(-c3ccc(N4CCOCC4)cc3)ccc2[nH]1` stands 99.5%; under `CCCCSc1ncnc2c1ncn2C1CCCCO1` (stereo not given), 99.1%; under `CO[C@H](C(=O)[C@@H](O)[C@@H](C)O)[C@@H]1Cc2cc3cc(O[C@H]4C[C@@H](O[C@H]5C[C@@H](O)[C@H](O)C(C)O5)[C@H](O)C(C)O4)c(C)c(O)c3c(O)c2C(=O)[C@H]1O[C@H]1C[C@@H](O[C@H]2C[C@@H](O[C@H]3C[C@](C)(O)C(=O)C(C)O3)[C@@H](O)C(C)O2)[C@H](O)C(C)O1` (stereo not given in full), 13.1%.
